Compounds with a hit are over-represented: about 11% of the library has one in this group of screens.
JMJD2A Tudor inh = blocks the human JMJD2A Tudor domain; O75164; AlphaScreen JMJD2A-Tudor / H3K4me3 peptide binding; Potency, µM (series often up to 114 µM), most hits filed as inhibitors; 390,000 compounds, 4.4% hits; further: nearly all actives have a fitted effect of over 50% in size
HP1b chromo inh = inhibitors of HP1-beta chromodomain binding to methylated histone tails. AlphaScreen HP1-beta / biotin-H3K9me3 peptide binding. Potency, µM (highest dose often 114 µM), actives largely listed as inhibitors. 390,000 compounds, 0.56% hits. AID 540317; further: nearly all actives have a fitted effect of over 70% in size
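AlphaScreen: HP1-beta (50 nM) preformed 30 min with biotin-H3(1-18)K9me3 peptide (50 nM) in PBS pH 7.4, 0.01% Tween-20. Compound added for 30 min at RT, then streptavidin donor/nickel chelate acceptor beads (10 ug/mL) for 30 min.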
PI5P4Ka inh = blocks human PI5P4K alpha kinase activity; AID 652105; 330,000 compounds, 1.2% hits; PI5P4Kalpha enzyme, ADP-Glo luminescence, 60 min; stronger effect = lower value; P48426; max response, %; active means max response of -50% or lower; inconclusive means between -30% and -50%; inactive means -30% or higher; further: value at the top dose of about 77 µM
Target sequence (P48426 whole entry, looked up): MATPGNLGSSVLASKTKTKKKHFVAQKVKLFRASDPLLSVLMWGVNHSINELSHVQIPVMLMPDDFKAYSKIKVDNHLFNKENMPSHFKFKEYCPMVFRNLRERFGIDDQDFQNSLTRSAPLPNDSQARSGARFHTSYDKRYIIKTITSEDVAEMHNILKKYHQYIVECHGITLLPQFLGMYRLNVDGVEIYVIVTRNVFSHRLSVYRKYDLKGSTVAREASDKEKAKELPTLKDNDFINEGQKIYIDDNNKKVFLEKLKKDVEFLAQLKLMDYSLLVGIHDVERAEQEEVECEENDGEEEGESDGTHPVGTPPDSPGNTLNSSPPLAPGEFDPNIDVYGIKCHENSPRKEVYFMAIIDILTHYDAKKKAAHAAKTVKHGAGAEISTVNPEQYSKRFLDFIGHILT
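Quantitative HTS of the MLSMR library against PI5P4Kalpha with substrate. ATP added last at 5 microM final; room temperature, 60 minutes. Remaining ATP depleted, ADP converted and read as luminescence.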
G9a inh = inhibitors of human histone lysine methyltransferase G9a; Q96KQ7; G9a H3K9 monomethylation, AlphaScreen, 2 h; Potency, µM (titrated, usually from 102 µM), usual class: inhibitors; 350,000 compounds, 8.8% hits; further: nearly all actives have a fitted effect of over 75% in size
Target sequence (Q96KQ7 913-1193 limits assumed): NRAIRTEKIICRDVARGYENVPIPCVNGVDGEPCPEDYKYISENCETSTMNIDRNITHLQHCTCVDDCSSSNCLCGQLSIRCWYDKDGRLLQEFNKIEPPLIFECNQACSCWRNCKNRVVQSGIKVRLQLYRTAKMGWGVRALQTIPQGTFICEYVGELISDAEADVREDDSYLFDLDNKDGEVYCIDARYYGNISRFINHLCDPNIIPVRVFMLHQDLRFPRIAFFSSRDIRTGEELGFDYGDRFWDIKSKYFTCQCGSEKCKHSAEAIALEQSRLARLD
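Readings reflect AlphaScreen signal from monomethyl-H3K9 antibody detection. HMT at 20 nM; substrate b-H3K9 500 nM; cofactor SAM 20 uM; 2 h RT reaction; compounds tested as titrations in qHTS with 15 min preincubation.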
BAZ2B inh = inhibitors of human BAZ2B bromodomain; AlphaScreen BAZ2B-H3K14Ac peptide displacement; 360,000 compounds, 4.4% hits; Potency, µM (doses to about 114 µM), most hits filed as inhibitors; AID 504333; further: nearly all actives have a fitted effect of over 60% in size
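In this displacement format the biotinylated H3(5-23) peptide acetylated at Lys14 serves as ligand at 50 nM, with BAZ2B at 50 nM in PBS pH 7.4 containing 0.01% Tween-20. Donor and acceptor beads are 10 ug/mL final.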
L3MBTL1 inh = L3MBTL1 (human) inhibition | Q9Y468 | AlphaScreen L3MBTL1–H3K9me1 peptide binding | Potency, µM (doses to about 57.1 µM), usual class: inhibitors | 230,000 compounds, 0.66% hits | AID 485360; further: nearly all actives have a fitted effect of over 60% in size
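AlphaScreen assay: L3MBTL1 (50 nM final) was preincubated 30 min at room temperature with biotinylated H3(1-15)K9me1 peptide (75 nM final), then 30 min with library compounds; streptavidin donor and nickel chelate acceptor beads (10 ug/mL final) added, 30 min dark.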
Numbers stand for hits; . = inactive; ? = inconclusive; / = no result shown; ! = a repeat was not active; [ ] = dose if it differs, or a comment. Unless noted, the call rests on the fitted dose curve; in most records, active means well fitted inhibition curve with a large enough effect; inconclusive means small, poorly fitted or top-dose-only effect; inactive means no such curve, though single readings can be large or run the other way.

SMILES	JMJD2A Tudor inh	HP1b chromo inh	PI5P4Ka inh	G9a inh	BAZ2B inh	L3MBTL1 inh
O=C(Nc1cccc2ncccc12)c1ccc(Cl)cc1	3.2µM	?	.	7.1µM	11µM	?
c1cc2c(cnc3cscc32)s1	.	.	.	14µM	.	.
Cc1ccc2c(c1)c(=O)c(C(=O)c1ccncc1)cn2CC(=O)Nc1ccc(C(C)C)cc1	.	.	/	.	.	/
COc1cc(OC)c(OC)cc1CN1CCN(c2ccc(F)cc2)CC1	45µM	?	.	28µM	50µM	.
Cc1ccc(N2C(=O)c3ccccc3C2C(=O)c2cc(C)ccc2O)cc1 (stereo unspecified)	?	?	.	7.9µM	.	.
Cc1c(C)n(C)c2ccc(C(=O)NCCCN(C)C3CCCCC3)cc12	?	.	.	50µM	25µM	/
CCCCSCCCNC(=O)c1cc(-c2cccnc2)nc2ccc(S(=O)(=O)N3CCC(C)CC3)cc12	.	.	/	.	.	/
N#Cc1ccc(CSc2nnc(Cc3cccs3)n2Cc2ccco2)cc1	?	.	?	?	50µM	.
Cc1cc2c(s1)c1cnn(Cc3ccc(F)c(Cl)c3)c(=O)c1n2C	.	/	/	/	/	/
CCC(=O)N1CCc2cc(Br)cc(S(=O)(=O)CCC(=O)N(CC)Cc3ccccc3)c21	.	.	/	.	.	/
CC1CCCN(c2ccc(/C=C(\C#N)c3nn(-c4ccccc4)c(N)c3C#N)cc2[N+](=O)[O-])C1 (stereo unspecified)	?	.	.	22µM	?	.
CC(C)Oc1ccc(CNC(=O)c2ccc3c(c2)N(C)C(=O)C2CCCCN32)cc1 (stereo unspecified)	.	.	/	.	?	/
CC(C)N(Cc1nccn1C)C(=O)CC1C(=O)NCCN1Cc1ccc(F)c(F)c1 (stereo unspecified)	.	.	.	40µM	.	/
CC(=O)NC(NC(=S)Nc1ccc(S(N)(=O)=O)cc1)C(Cl)(Cl)Cl (stereo unspecified)	.	.	.	45µM	.	.
COc1cccc(-n2c(=O)c3cc(OC)c(OC)cc3n(CC(=O)Nc3cc(C)[nH]n3)c2=O)c1	.	.	.	?	50µM	.
COc1ccc(CCNC(=O)C(NS(=O)(=O)c2ccc3c(c2)CCN3C(C)=O)C(C)C)cc1OC (stereo unspecified)	/	/	/	39.8µM	.	/
COc1cc(/C=C2\SC(=O)N(CC(=O)Nc3cccc(C)c3)C2=O)cc([N+](=O)[O-])c1O	18µM	28µM	-92	14µM	40µM	/
C=Cc1ccc(CSc2nc(-c3ccc(C)cc3)nc3c2Cc2c(CO)cnc(C)c2O3)cc1	.	.	/	.	.	/
COc1ccc(S(=O)(=O)NCC(c2ccc(N(C)C)cc2)N2CCCC2)cc1F (stereo unspecified)	.	.	/	.[12.7 µM]	.	/
CN(C(=O)Nc1ccc(Cl)c(Cl)c1)c1ccccc1C(=O)O	.	.	.	56µM	.	.
Cc1ccc(CN(C(=O)COc2ccccc2Cl)c2ccccn2)o1	.	.	/	.	?	/
COc1cccc(N=C2NC(=O)/C(=C/c3cc([N+](=O)[O-])ccc3O)S2)c1	?	?	-76.2	?	56.2µM	/
COc1cccc(NC2=Nc3cccc4cccc2c34)c1	44.7µM	.	.	?	39.8µM	.
O=S1(=O)CC=C(CSC(=S)NC2CCS(=O)(=O)C2)C1 (stereo unspecified)	.	.	.	45µM	.	.
O=c1ccn(CCCBr)c(=O)[nH]1	.	.	.	39.8µM	.	.
SMILES	JMJD2A Tudor inh	HP1b chromo inh	PI5P4Ka inh	G9a inh	BAZ2B inh	L3MBTL1 inh
CC(CNC(=O)Cn1ccc2cc(S(=O)(=O)N3CCCCC3)ccc21)c1ccccc1 (stereo unspecified)	.	.	/	.	.	/
COc1ccc(NC(=O)c2oc3ccccc3c2NC(=O)C2CCCCC2)c(OC)c1	.	.	/	.	.	/
CCOC(=O)C1=C(COC(=O)c2ccccc2OC)NC(=O)NC1C (stereo unspecified)	.	.	.	3.2µM	.	.
COc1cc(OC)c(CN2CCC(Cc3ccccc3)CC2)cc1Br	25.1µM	.	.	/	56.2µM	.
COc1ccc(NC(=O)NCc2cccn2Cc2ccc(F)cc2)cc1OC	.	.	/	.	.	/
COc1ccc(CNC(=O)[C@@H](C)NC(=O)[C@@H]2Cc3ccccc3CN2)cc1	.	.	.	.	.	.
O=C(CCCCn1ccc(=O)[nH]c1=O)Nc1ccc(O)c(C(=O)O)c1	.	.	.	/	/	/
O=C(CC1Oc2ccc(Cl)cc2NC1=O)NC1CCCCCC1 (stereo unspecified)	.	.	.	79µM	.	.
COc1ccc2cc1Oc1ccc(cc1)C[C@H]1c3c(cc4c(c3Oc3cc5c(cc3OC)CCN(C)[C@@H]5C2)OCO4)CCN1C	35µM	?	.	11µM!	.	/
COc1ccc(-c2nc3c4ccccc4n(CC(=O)N4CCN(c5ccc(F)cc5)CC4)c(=O)n3n2)cc1	.	.	/	.	.	/
CC(C)CCN1CN(S(=O)(=O)c2cccs2)c2nc3ccccc3nc21	.	.	.	15.8µM	.	/
CC1CCCN(c2ccc(C(=O)Nc3cccnc3)cc2[N+](=O)[O-])C1 (stereo unspecified)	.	.	.	50µM	?	/
CCn1c(CNC(=O)c2ccc(OC)c(OC)c2)nnc1SCC(=O)c1ccc(OC)cc1	.[11.4 µM]	.	.	11.2µM	.	.[11.4 µM]
CN(C)c1ccc(N2C(=O)CC(Sc3ccccc3C(=O)O)C2=O)cc1 (stereo unspecified)	?	.	.	1.4µM	?	.
Cc1ccccc1NC(=O)c1cccc(NC(=O)c2c(C(=O)O)cccc2[N+](=O)[O-])c1	.	.	.	/	/	/
COc1ccc(C/C(C)=N/NC(=S)Nc2ccccc2)cc1	.	.	.	?	.	.
O=C(Nc1nnc(-c2ccc(Br)cc2)o1)c1cccc(N2C(=O)CCC2=O)c1	.	.	.	.	71µM	.
O=C1NCCC/C1=N\Nc1ccc(Br)cc1	?	.	.	50µM	.	.
COC(=O)c1cc(NC(=O)c2sc3ncn(Cc4cccc(F)c4)c(=O)c3c2C)cc(C(=O)OC)c1	.	.	/	.	.	/
O=c1c2oc3ccccc3c2n(Cc2ccccc2F)c(=O)n1Cc1ccccc1	.	.	/	.	.	/
Cc1cccc(C)c1-n1ncc(C(=O)Nc2ccc3c(c2)OCO3)c1C1CCN(C(=O)OC(C)(C)C)CC1	?	.	/	?	.	/
COc1ccc(CCN2CC(C(=O)NC3CCCCC3)CC2=O)cc1OC (stereo unspecified)	.	.	.	.	50.1µM	/
Cc1ccc(S(=O)(=O)NC(C)C(=O)N2CCOCCOCCOCCOCC2)cc1 (stereo unspecified)	.	.	.	39.8µM	.	/
Cn1cccc1/C=C(/C#N)C(N)=S	.	.	.	?	?	.
Cc1ccc(S(=O)(=O)Nc2cc(=O)[nH]c(SCc3ccccc3Cl)n2)cc1	56.2µM	.	.	.	.	.
Cc1ccc(C(c2sc3nc(-c4ccco4)nn3c2O)N2CCN(Cc3ccccc3)CC2)cc1 (stereo unspecified)	?	.	/	?	?	/

Source: PubChem BioAssay (National Center for Advancing Translational Sciences (NCATS))
